Experimental data reported in PubChem BioAssay AID1851 (National Center for Advancing Translational Sciences (NCATS), 2009).
Screen size: about 16,000 compounds; about 5,100 (32%) were called active. Inconclusive results (about 25%) are left out. The list shows a part of the results. Unmarked numbers belong to inactive results. Calls come from the whole dose curve; as a rule, active = well fitted curve in the direction sought with a large enough effect; inconclusive = small, poorly fitted or top-dose-only effect, or effect the other way; inactive = no such curve, though single readings can be large or run the other way.

Biological target: Cytochrome P450 3A4 (Homo sapiens) (UniProt P08684)
Experiment: Cytochrome panel assay with activity outcomes
Conditions: recombinant CYP, pro-luciferin dealkylation, luminescence, p450-cyp3a4; series mostly up to 57.1 µM; activity, negative = inhibition: at the top concentration
% is set by controls: 0 for no effect and ±100 for the full control effect.

Sequence of Cytochrome P450 3A4 (Homo sapiens) (P08684 whole entry, looked up): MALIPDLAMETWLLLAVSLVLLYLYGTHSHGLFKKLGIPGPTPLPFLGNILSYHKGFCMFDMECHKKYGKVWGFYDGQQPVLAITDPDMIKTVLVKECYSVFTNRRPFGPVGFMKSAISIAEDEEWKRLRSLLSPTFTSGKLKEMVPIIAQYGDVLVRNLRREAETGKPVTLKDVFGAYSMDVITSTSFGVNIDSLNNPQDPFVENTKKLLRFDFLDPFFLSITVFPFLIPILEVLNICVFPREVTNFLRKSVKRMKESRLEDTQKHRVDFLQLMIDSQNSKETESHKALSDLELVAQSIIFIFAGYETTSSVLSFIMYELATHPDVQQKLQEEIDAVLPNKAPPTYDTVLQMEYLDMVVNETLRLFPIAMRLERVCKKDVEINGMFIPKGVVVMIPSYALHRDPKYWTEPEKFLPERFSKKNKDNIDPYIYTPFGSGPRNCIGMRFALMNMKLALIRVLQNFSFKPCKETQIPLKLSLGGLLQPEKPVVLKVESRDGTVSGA

| Structure (SMILES) | AC50 | activity, negative = inhibition |
| --- | --- | --- |
| COc1ccccc1-c1ccc2ncnc(NCc3ccccc3)c2c1 | 12.6 µM (active) | – |
| CC(C)=C[C@H]1[C@@H](C(=O)Oc2ccccc2C(C)C)C1(C)C | – | -13.1% [at 11.4 µM] |
| O=[N+]([O-])/C=C\c1cc2ccccc2[nH]1 | – | -22.3% [at 11.4 µM] |
| CC(C)C(NS(=O)(=O)c1cccs1)C(=O)NCCN1CCN(c2ccccc2)CC1 (stereo not drawn) | 5.01 µM (active) | – |
| CCOC(=O)c1ccc(-c2ccc(/C=C(\C#N)C(=O)NCC3CCCO3)o2)cc1 (stereo not drawn) | 20 µM (active) | – |
| O=C(NC(=S)N(CCCCO)C1CCCCC1)c1sc2ccccc2c1Cl | 3.16 µM (active) | – |
| CC(C)OP(=O)(OC(C)C)C(NC(=O)c1ccc(Br)cc1)c1ccccc1 (stereo not drawn) | 11.2 µM (active) | – |
| Nc1c(OCC(=O)O)ccc2cc(S(=O)(=O)O)ccc12 | – | -9.68% [at 11.4 µM] |
| CCOC(=O)N1CCN(S(=O)(=O)Cc2ccccc2)CC1 | – | -5.12% |
| Cc1ccccc1NS(=O)(=O)c1ccc2[nH]cc(C(=O)NCCCN3CCOCC3)c(=O)c2c1 | 2 µM (active) | – |
| CCc1c(C)nc(N)n2c(SCC(=O)Nc3ccccc3)nnc12 | 17.8 µM (active) | – |
| CCn1c(SCC(=O)N/N=C/C=C\c2ccccc2[N+](=O)[O-])nnc1-c1ccccc1 | 12.6 µM (active) | – |
| CCCCOC(=O)NS(=O)(=O)c1sc(CC(C)C)cc1-c1ccc(Cn2c(CC)nc3c(C)cc(C)nc32)cc1 | 3.16 µM (active) | – |
| COc1ccc2nc(C)cc(SCC(=O)Nc3c(C)cc(C)cc3C)c2c1 | 2.51 µM (active) | – |
| COc1ccc(-c2[nH]c(-c3ccc(C(=O)O)cc3)nc2-c2ccccc2)cc1 | – | -20.7% |
| CNc1nc(Cl)nc(NC(C)(C)C)n1 | – | -12% |
| COc1c(O)cc2c(c1O)[C@@H]1O[C@@H](CO)[C@@H](O)[C@@H](O)[C@@H]1OC2=O | – | -6.12% [at 25.6 µM] |
| COc1cccc(-c2nccc(NCc3ccccc3)n2)c1 | 3.98 µM (active) | – |
| CC(C)(C)n1nc(-c2ccc(Cl)cc2)c2c(N)ncnc21 | – | -12.7% |
| CS(=O)c1ccccc1-c1nc(-c2cc(C(F)(F)F)cc(C(F)(F)F)c2)no1 (stereo not drawn) | – | 15.3% [at 2.29 µM] |
| Cc1sc(N/N=C/c2cccnc2)nc1-c1ccccc1 | – | 20.5% [at 2.29 µM] |
| COc1cccc(CNCCNC(=O)c2nonc2N)c1 | – | 3.2% |
| CN(C)C(=O)c1ccc(-c2ccc3ncnc(N4CCOCC4)c3c2)cc1 | 15.8 µM (active) | – |
| COC(=O)C1CSC(C(=O)OC)N1C(=O)Nc1c(C)cccc1C (stereo not drawn) | – | -24.2% |
| CCCN1C(=O)C2(/C(=C(\O)c3ccc4c(c3)OCCO4)C(=O)C(=O)N2CCCOC)c2ccccc21 (stereo not drawn) | – | -10.1% |

| Structure (SMILES) | AC50 | activity, negative = inhibition |
| --- | --- | --- |
| COCCNc1ncnc2ccc(-c3ccoc3)cc12 | – | -6.63% |
| O=C(O)Cn1ccnc1[N+](=O)[O-] | – | 1.73% [at 11.4 µM] |
| CNC(=O)/C(C#N)=c1\s/c(=C/C(=O)OC)c(=O)n1-c1ccccc1 | – | -3.36% |
| O=C(CSCc1ccccc1Cl)NNC(=S)Nc1ccccc1 | 4.47 µM (active) | – |
| CCc1ccc(NC(=S)N2CCN(c3cccc(C(F)(F)F)c3)CC2)cc1 | – | -10.7% |
| NC(=O)C1(N2CCCCC2)CCN(C(=O)c2cccn3c(=O)c4cc(Cl)ccc4nc23)CC1 | 11.2 µM (active) | – |
| COC(=O)c1ccccc1Oc1c(F)c(F)nc(N2CCOCC2)c1F | – | -22.2% |
| CCN1C(=O)[C@H]2[C@@H]3[C@H](O)C=CC(=O)[C@H]3CC[C@H]2C1=O | – | -12.1% [at 11.4 µM] |
| FC(F)(F)c1ccccc1-c1ccc2ncnc(NCc3cccs3)c2c1 | 5.01 µM (active) | – |
| COc1cccc([C@H](O)Cn2cc(-c3ccc(CON=C(C)C)cc3)nn2)c1 | – | -19.8% [at 11.4 µM] |
| CCCN1C(=O)/C(=C/c2ccc(C)s2)SC1=Nc1ccc(OC)cc1 | 14.1 µM (active) | – |
| Cn1cc(C(=O)c2ccc(Cl)cc2Cl)cc1C(=O)O | – | 24.4% |
| O=[N+]([O-])c1cccc(-c2nc(-c3ccncc3)no2)c1 | 0.562 µM (active) | – |
| O=C(CN1C(=O)c2ccccc2S1(=O)=O)Nc1ccccc1 | – | 12.5% |
| Cn1cc(-c2nc3cnc(N4CCNCC4)nc3n(Cc3ccc(F)cc3)c2=O)c2ccccc21 | 12.6 µM (active) | – |
| CCC(Sc1nc(=O)cc(N)n1CCc1ccccc1)C(=O)Nc1ccccc1C#N (stereo not drawn) | 0.1 µM (active) | – |
| CCCCN1CCC(n2c(=O)[nH]c3ccccc32)CC1 | – | -14.6% |
| CCOC(=O)c1c(NC(=O)c2ccc(N3CCOCC3)c([N+](=O)[O-])c2)sc(C)c1C | – | -1.99% |
| O=C(O)C1CCN(c2ncccn2)CC1 | – | -12.1% |
| CC1CCCC(NC(=O)CCn2c(=O)oc3ccccc32)C1C (stereo not drawn) | 14.1 µM (active) | – |
| C[C@@]12CCC(=O)C=C1CC[C@@H]1[C@@H]2[C@H](O)C[C@]2(C)[C@@H]1CC[C@]2(O)C(=O)COC(=O)CCC(=O)O | – | -3.21% |
| O=C1C(SCCO)=C(SCCO)C(=O)c2ccccc21 | 25.1 µM (active) | – |
| O=C(c1cc(C(F)(F)F)cc(C(F)(F)F)c1)N1CCC[C@@]2(CCN(c3ncccn3)C2)C1 | 10 µM (active) | – |
| CN1CCN(c2ncc3nc(-c4cc(F)cc(F)c4)c(=O)n(C)c3n2)CC1 | – | 6.8% |
| Cc1cc(NC(=O)Nc2ccc(F)cc2)no1 | – | 17.7% |

| Structure (SMILES) | AC50 | activity, negative = inhibition |
| --- | --- | --- |
| COc1cc(/C=C(\C#N)C(=O)NCC2CCCO2)c([N+](=O)[O-])cc1OC (stereo not drawn) | – | 12.9% |
| CCOC(=O)CSc1nnc(Cc2ccccc2)n1-c1cccc(Cl)c1 | 2 µM (active) | – |
| COc1ccc(CNc2ccnc(-c3c(C)noc3C)n2)c(OC)c1 | 2.51 µM (active) | – |
| COc1ccc2cc(C)c3nnc(SCC(=O)Nc4nc(-c5ccccc5)cs4)n3c2c1 | 2.24 µM (active) | – |
| CC(=O)Nc1ccc(NC(=O)C2CCN(S(=O)(=O)c3cccc4nonc34)CC2)cc1 | – | -29.4% |
| CCCCOc1ccc(C(=O)NCc2ccco2)cc1 | – | -3.62% |
| O=C(CC(=O)c1ccncc1)c1ccccc1 | 3.16 µM (active) | – |
| Cc1ccc(/S(C)=N/S(=O)(=O)c2ccc(C)cc2)cc1 (stereo not drawn) | – | -0.155% [at 2.29 µM] |
| Cn1cccc1C(=O)N1CCC2(CC1)CCN(c1ccccn1)CC2 | – | 27.7% |
| COc1ccccc1CNC(=O)CCN1C(=O)COc2ccc(C)cc21 | 11.2 µM (active) | – |
| CN1CCCC2(CCN(S(=O)(=O)c3ccccc3)CC2)C1 | – | -18% |
| Cc1nc(N/N=C/c2ccccc2)nc(N(C)c2ccccc2)c1[N+](=O)[O-] | 7.08 µM (active) | – |
| Cc1cc(N)c2ccccc2[n+]1CCCCCCCCCCCCCC[n+]1c(C)cc(N)c2ccccc21 | 10 µM (active) | – |
| Cc1ccc(C(=O)Oc2cc(C)n(C)c(=O)c2)cc1 | – | -2.99% |
| CCc1c(C(=O)O)[nH]c2ccc(Br)cc12 | – | -8.49% |
| O=C(Nc1ccccc1)C(Cc1ccccc1)NC(=O)C12CC3CC(CC(C3)C1)C2 (stereo not drawn) | – | -5.95% |
| Cc1csc(NC(=O)CCNS(=O)(=O)c2ccc3c(c2)c(=O)n(C)c(=O)n3C)n1 | 7.94 µM (active) | – |
| N#C/C(=C/c1ccc(N2CCCC2)c([N+](=O)[O-])c1)c1nc2ccccc2[nH]1 | 2.82 µM (active) | – |
| C=C(NC(=O)C(=C)NC(=O)c1csc(C2=N[C@@H]3c4csc(n4)[C@@H]4NC(=O)c5csc(n5)[C@@H]([C@](C)(O)[C@H](C)O)NC(=O)[C@@H]5CSC(=N5)/C(=C/C)NC(=O)[C@@H]([C@H](C)O)NC(=O)c5csc(n5)[C@]3(CC2)NC(=O)[C@@H](C)NC(=O)C(=C)NC(=O)[C@@H](C)NC(=O)[C@@H]([C@@H](C)CC)N[C@H]2C=Cc3c([C@H](C)O)cc(nc3[C@@H]2O)C(=O)O[C@H]4C)n1)C(N)=O | – | -0.0029% [at 25.6 µM] |
| Cc1ccc(-c2nc3ccccc3o2)cc1NC(=O)Cc1cccs1 | – | 28.9% |
| O=C(c1cc(Br)ccc1O)c1cc(Br)ccc1O | – | -18.8% [at 11.4 µM] |
| CC(=O)N1CCN(c2ccccc2NC(=O)COc2ccc(Br)cc2)CC1 | 4.47 µM (active) | – |
| COC(=O)[C@H](C)[C@@H]1C[C@@]1(C)[C@@H](NC(=O)OCc1ccccc1)c1ccccc1 | 10 µM (active) | – |
| C/C(=C\c1ccco1)C1C(C#N)=C(N)Oc2n[nH]c(-c3ccccc3)c21 (stereo not drawn) | 3.98 µM (active) | – |
| Cc1noc(C)c1-c1ccc2ncnc(N3CCN(C)CC3)c2c1 | 25.1 µM (active) | – |

| Structure (SMILES) | AC50 | activity, negative = inhibition |
| --- | --- | --- |
| CC(C)CNC(=O)c1ccc(COc2ccc(Cl)cc2Cl)o1 | 20 µM (active) | – |
| COCCNC(=O)c1ccc2c(c1)ncn2-c1ccc(F)c(F)c1 | – | -10.9% |
| COc1ccc(/C=C2\SC(=O)N(CCNC(=O)C3CC(=O)N(c4ccccc4)C3)C2=O)cc1 (stereo not drawn) | 2.82 µM (active) | – |
| CCOCCCn1cnc2c([nH]c3cc(OC)ccc32)c1=O | – | -26.5% |
| O=C(CNc1cccc(Cl)c1)c1ccc(Cl)cc1 | – | -14.6% |
| C[C@@H](C(=O)Nc1ccc2ccccc2c1)[C@H]1C[C@]1(C)[C@H](NC(=O)OCc1ccccc1)c1ccccc1 | 2.51 µM (active) | – |
| CCN(CC)CCC(=O)Nc1ccc2c(c1)N(C(=O)CN(CC)CC)c1ccccc1CC2 | – | 3.63% [at 2.29 µM] |
| CCn1c(=O)c2c(nc3n2CCS3)n(C)c1=O | – | -18.6% |
| c1nc(NC2CCNCC2)c2cc(-c3ccoc3)ccc2n1 | – | -15.6% |
| CCOC(=O)c1cnn(-c2cc(Oc3ccccc3)ncn2)c1N | – | 19% |
| CCn1c(-c2ccoc2C)n[nH]c1=S | – | -8% |
| Cc1ccc(Cn2nnc3c(=O)[nH]c(C4CCCN(C(=O)Nc5ccc(F)cc5F)C4)nc32)cc1 (stereo not drawn) | 7.08 µM (active) | – |
| COC(=O)CSc1ncc(OC)c(OC)n1 | – | -5.02% |
| O=C1c2ccc3c4c(ccc(c24)C(=O)N1c1ccc2ccccc2c1)CC3 | – | -10.2% |
| COc1ccccc1CNc1ncncc1-c1ccc2c(c1)OCO2 | 0.2 µM (active) | – |
| O=C(NCc1cn(-c2ccccc2)nc1-c1ccccc1)c1cc([N+](=O)[O-])cc([N+](=O)[O-])c1 | 2.51 µM (active) | – |
| Clc1ccc(Cl)c(SCCCN2CCNCC2)c1 | – | -17% [at 11.4 µM] |
| CC(C)CNC(=O)CCCc1c[nH]c2ccccc12 | – | 14.6% [at 2.29 µM] |
| COC(=O)C/C=C\[C@@H](C)[C@@H](/C=N\O[C@@H](C)CN1CCCCc2nc(C)c(C)cc21)NS(=O)(=O)c1ccc(C)cc1 | 3.98 µM (active) | – |
| COc1ccccc1NC(=S)NCCc1ccccc1 | 11.2 µM (active) | – |
| N[C@@H](CO)C(=O)O | inactive | – |
| c1ccc(-c2nccc(-c3ccc(-n4cnc5ccccc54)cc3)n2)nc1 | – | -16.7% |
| O=C(c1cnccn1)N1CCC2(CC1)CN(c1ccncc1)C2 | – | -3.55% |
